Where “and” joins values, the source holds several entries; their conditions need not be identical. Equal entries are not always repeated. Results filed as inconclusive are left out. Values without a mark were called inactive. Calls of active or inactive are those of the source. Calls follow the shape of the dose curve; as a rule, active = well fitted inhibition curve with a large enough effect; inconclusive = small, poorly fitted or top-dose-only effect; inactive = no such curve, though single readings can be large or run the other way.

The test in a line: qHTS Assay for Lipid Storage Modulators: S3 Assay against Probe and Analogs. As to conditions: Drosophila S3 cells, BODIPY lipid droplet fluorescence, 18-24 h, oleic acid added to induce droplets; series mostly up to 46.1 µM; activity, negative = lipid storage inhibition: at the top concentration. The source says:
Storing lipids as a reservoir for energy or the anabolism of elementary metabolites is a common feature of probably all cells and is conserved from bacteria to humans. The universal cellular lipid storage organelle is the so-called lipid storage droplet (LD). Although ubiquitous, LDs share a simple structure composed of a hydrophobic core that harbors the storage lipids, which is shielded by a droplet-specific phospholipid monolayer to which proteins are attached. The current model of LD biogenesis involves an incorporation of the lipid core into the membrane leaflets of the endoplasmic reticulum (ER) followed by a subsequent budding-like maturation of a LD, which ultimately pinches off. Once released, LD volume can increase by localized lipogenesis or fusion of existing droplets. Storage lipids are re-mobilized enzymatically by lipase activity. Lipase regulation in the adipocyte is heavily studied and involves multiple components including catecholamine signaling, the LD-associated proteins Perilipin and comparative gene identification-58 (CGI-58) and at least two lipases named hormone sensitive lipase (HSL) and adipocyte triglyceride lipase (ATGL). LD regulation outside of the adipocyte is poorly understood and only few components are known. However, there is an urgent need to learn more about ectopic fat depots as mislocalized storage of lipids, for example in the liver or muscle, is an eminent health problem associated with insulin resistance or the metabolic syndrome. We developed a laser-scanning cytometer assay to enable 1,536-well screening and combined the results of the small molecules screen with an RNAi database based on lipid storage. In this assay we tested analogs of the probe against the original qHTS assay, which involved drosophila melanogaster cells (S3), to see if these small molecules could disrupt lipid storage. NIH Molecular Libraries Probe Production Centers Network [MLPCN] NIH Chemical Genomics Center [NCGC] MLPCN Grant: MH085686 Assay Submitter (PI): Mathias Beller, Max-Planck-Institut fur Biophysikalische Chemie
qHTS was performed with embryonic Drosophila S3 cells (Bloomington Drosophila Genomics Resource Center [DGRC]). We dispensed 4 uL of cells at 1.25 x 10^6 cells/mL into LoBase Aurora COC 1,536-well plates (black walled, clear bottom) with a bottle-valve solenoid-based dispenser (Aurora) to obtain 5,000 cells/well. Triacsin C (Sigma-Aldrich T-4540), an inhibitor of long-chain fatty acyl CoA synthetase that blocks synthesis of triglycerides, was used as a positive control for lipid under-storage. A total of 23 nL of compounds dissolved in DMSO at different concentrations were transferred to the assay plates using a Kalypsys pin tool equipped with a 1,536-pin array containing 10-nL slotted pins (FP1S10, 0.457-mm diameter, 50.8 mm long; V&P Scientific). The final DMSO concentration was 0.46%. One microliter of oleic acid at 400 uM (Calbiochem, #4954) was added to induce lipid droplet formation in the cells, and the plates were lidded with stainless steel rubber gasket lined lids containing pinholes. After 18-24 h incubation at 25 0C and 95% humidity, 4 uL of the BODIPY lipid dye 493/503 (1:2000, Molecular Probes) and the Cell Tracker Red CMTPX dye (Life Technologies, # 34552) were added to the wells to stain lipid droplets and enumerate cell number, respectively. Fluorescence was detected by excitation of the fluorophores with a 488-nm laser on an Acumen Explorer (TTP Lab Tech). The total intensity in channel 1 (500-530 nm) reflected lipid droplet accumulation. Cells were detected using channel 3 (575-640 nm) with 5-um width and 100-um depth filters. The ratio of the total intensity in PMT channel 1 over total intensity of channel 3 was also calculated. Percent activity was computed relative to an internal control (100% inhibited lipid droplet deposition due to the presence of 20 uM Triacsin C), which was added to 32 wells/plate.
Background: qHTS replaces the single test concentration by a dilution series.
As for `O=C(NCCc1ccc(OCC(F)(F)F)c(OCC(F)(F)F)c1)c1cc2sccc2n1Cc1ccccc1`, the Potency was 1320 nM (active).

For the molecule `CCn1c(C(=O)NCCc2ccc(OC)c(OC)c2)cc2sccc21`, the “activity, negative = lipid storage inhibition” value is -46.7%.

As to `O=C(Nc1ccccc1-c1cn2c(CN3CCNCC3)csc2n1)c1cnc2ccccc2n1`, the “activity, negative = lipid storage inhibition” value was -100%.

In the case of `CCOc1ccc(CCN(C)C(=O)c2cc3sccc3n2Cc2ccccc2)cc1OCC`, the Potency is 469 nM (active).

As for `COc1nc(-c2ccc3c(c2)OCO3)n(-c2ccc(NC(=O)CSc3ccccc3)cc2)n1`, the “activity, negative = lipid storage inhibition” value was 43.3%.

`Cc1cccc(-c2ccc3ncnc(NCc4cccc(F)c4)c3c2)c1`: the “activity, negative = lipid storage inhibition” value is -96.7%.

Consider `CCOc1ccc(CCNC(=O)c2ccnn2Cc2cccc(C)c2)cc1OCC`, for which the “activity, negative = lipid storage inhibition” value was -100%.

In the case of `CCOC(=O)C1CCN(C(=O)C(C)(C)NC(=O)Nc2cccc(-c3csc(C)n3)c2)CC1`, the “activity, negative = lipid storage inhibition” value is 6.67%.

`CCOc1ccc(CCNC(=O)c2cc3ccccc3o2)cc1OCC`: the “activity, negative = lipid storage inhibition” value is 23.3%.

Regarding `CCOc1ccc(CCNC(=O)c2cc3sccc3n2Cc2ccccn2)cc1OCC`, the Potency was 29.6 nM (active).

With `O=C(NC1CCCc2c1cnn2CCO)c1ccccn1` (stereo not given), the “activity, negative = lipid storage inhibition” value is -100%.

For `O=C(Nc1cccc2c1cnn2-c1ccc(F)cc1)c1ccccn1`, the “activity, negative = lipid storage inhibition” value is 123%.

In the case of `CN(C)CC(=O)NC1CCCc2c1cnn2-c1ccc(F)cc1F` (stereo not given), the “activity, negative = lipid storage inhibition” value is 73.3%.

As to `O=C(NCCc1ccc(O)c(O)c1)c1cc2sccc2n1Cc1ccccc1`, the “activity, negative = lipid storage inhibition” value is 26.7%.

For `CCOC(=O)C1CCN(C(=O)C(C)(C)NC(=O)Nc2ccc(N)cc2)CC1`, the “activity, negative = lipid storage inhibition” value is -20%.

Take `CCn1c(C(=O)NCCc2ccc(OC)cc2)cc2sccc21`: the “activity, negative = lipid storage inhibition” value was 177%.

As to `O=C(NC1CCCc2c1cnn2-c1ccc(F)cc1F)c1ccc(C(=O)c2ccccc2)cc1` (stereo not given), the “activity, negative = lipid storage inhibition” value was 40%.

Consider `CCOC(=O)C1CCN(C(=O)C2(NC(=O)Nc3ccccc3Cl)CC2)CC1`, for which the “activity, negative = lipid storage inhibition” value is -60%.

Regarding `CCOc1cc(CCNC(=O)c2cc3sccc3n2Cc2ccccc2)cc(F)c1OCC`, the Potency was 33.2 nM (active).

As to `O=C(NC1CCCc2c1cnn2-c1ccc(F)cc1F)c1ccncc1` (stereo not given), the “activity, negative = lipid storage inhibition” value is -80%.

As to `CC1(C)CCC(c2ccc(Cl)cc2)=C(CN2CCN(c3ccc(C(=O)NS(=O)(=O)c4ccc(N[C@H](CCN5CCOCC5)CSc5ccccc5)c(S(=O)(=O)C(F)(F)F)c4)cc3)CC2)C1`, the Potency was 526 nM (active).

As for `O=C(NC1CCCc2c1cnn2-c1ccc(F)cc1F)c1ccccc1` (stereo not given), the Potency was 20.9 nM (active) and 26.4 nM (active).

For the molecule `C[C@@H](NCCCc1cccc(C(F)(F)F)c1)c1cccc2ccccc12`, the “activity, negative = lipid storage inhibition” value was -103%.

Turning to `Cc1cc(SCc2sc(-c3ccc(C(F)(F)F)cc3)nc2C)ccc1OCC(=O)O`, the “activity, negative = lipid storage inhibition” value was 73.3%.

As for `CCOc1ccc(CCNC(=O)c2cc3sccc3n2Cc2ccccc2)c(F)c1OCC`, the “activity, negative = lipid storage inhibition” value was -100%.

Consider `CC(C)(C)OC(=O)NCCOCCOCCOc1cccc(-n2ncc3c2CCCC3NC(=O)c2ccccn2)c1` (stereo not given), for which the Potency was 18.7 nM (active).

For the molecule `CCOc1ccc(CCNC(C)=O)cc1OCC`, the “activity, negative = lipid storage inhibition” value is -23.3%.

With `CCOC(=O)C1CCN(C(=O)C(C)(C)NC(=O)Nc2ccc(C#N)cc2)CC1`, the “activity, negative = lipid storage inhibition” value is -43.3%.

As to `O=C(NC1CCCc2c1cnn2-c1ccc(F)cc1F)c1ccc(C2(C(F)(F)F)N=N2)cc1` (stereo not given), the Potency was 7430 nM (active).

Consider `CCOc1ccc(CCNC(=O)c2ccc3[nH]ccc3c2)cc1OCC`, for which the “activity, negative = lipid storage inhibition” value was 96.7% [at 38.8 µM].

On to `CCOc1ccc(CCNC(=O)c2csc(Br)n2)cc1OCC`, for which the “activity, negative = lipid storage inhibition” value was 140% [at 38.8 µM].

For the molecule `O=C(NC1CCCc2c1cnn2-c1cccc(O)c1)c1ccccn1` (stereo not given), the Potency was 41.8 nM (active).

Consider `CCn1c(C(=O)NCc2ccc(OC)c(OC)c2)cc2sccc21`, for which the “activity, negative = lipid storage inhibition” value was 46.7%.

Take `O=C(Cc1ccccc1)NC1CCCc2c1cnn2-c1ccc(F)cc1F` (stereo not given): the “activity, negative = lipid storage inhibition” value was 30%.

In the case of `O=C(NC1CCCc2c1cnn2-c1ccc(F)cc1F)C1CCCCC1` (stereo not given), the “activity, negative = lipid storage inhibition” value was -93.3%.

On to `CCOc1ccc(CCNC(=O)c2cc3ccccc3n2Cc2ccc(Cl)c(F)c2)cc1OCC`, for which the Potency is 5.9 nM (active).

Regarding `O=C(NC1CCCc2c1cnn2-c1ccc(F)cc1F)c1cccs1` (stereo not given), the Potency is 14.8 nM (active).

With `CCOc1ccc(CCNC(=O)c2cc3sccc3n2CCN2CCOCC2)cc1OCC`, the Potency is 148 nM (active).

Turning to `O=C(NC1CCCc2c1cnn2-c1ccc(F)cc1F)c1cnon1` (stereo not given), the “activity, negative = lipid storage inhibition” value is 3.33%.

On to `CCOc1ccc(CCNC(=O)c2ccccn2)cc1OCC`, for which the “activity, negative = lipid storage inhibition” value was 180%.

For the origin of these results see PubChem BioAssay AID652175 (National Center for Advancing Translational Sciences (NCATS), 2013).
